# Source: the supplement of paper PMC10037445
# Whole data set: some 2,900 compounds, median “NF-kB SEAP reporter activity, fold change vs agonist alone” near 0.99, cut for the highest 2% near 2.6. This is one part of a sample in which the highest values are shown more often than they occur.
# What was measured:
# RAW-Dual [1] = assay: NF-kB SEAP reporter activity, fold change vs agonist alone; cytotoxicity flag (confluency mask): cytotoxic (confluency <70% of control); higher = enhanced NF-kB activity
# Method in brief: (§1)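 RAW-Dual macrophages were seeded in DMEM at 50,000 cells/well in 384-well plates, given 50 nL of library stock by pin tool, and given a PRR agonist 1 h later. Plates were held at 37 °C, 5% CO2 for 20 hours, after which supernatant was read for IRF by QuantiLuc luminescence and for NF-κB by QuantiBlue absorbance at 620 nm. Reporter activity is expressed as fold change over wells that received agonist alone. A well was called cytotoxic when IncuCyte confluency fell below 70% of agonist controls in both mask sets.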
# RAW-Dual [2] = assay: NF-kB SEAP reporter activity, fold change vs agonist alone; cytotoxicity flag (confluency mask): not cytotoxic; higher = enhanced NF-kB activity
# Method in brief: as §1
# RAW-Dual [3] = assay: NF-kB SEAP reporter activity, fold change vs agonist alone; higher = enhanced NF-kB activity; details: library stock concentration (final ~1000-fold dilution): 10 mM
# Method in brief: as §1
# [4] = agonist: ODN 1826 (TLR9) 0.5 ug/mL
# [5] = agonist: Pam2CSK4 (TLR2/6) 0.1 ug/mL
# [6] = agonist: Pam3CSK4 (TLR2/1) 0.1 ug/mL
# [7] = cytotoxicity flag (confluency mask): cytotoxic (confluency <70% of control), agonist: Imiquimod (TLR7) […]
# [8] = cytotoxicity flag (confluency mask): cytotoxic (confluency <70% of control), agonist: MPLA (TLR4) […]
# [9] = cytotoxicity flag (confluency mask): not cytotoxic, agonist: Imiquimod (TLR7) […]
# [10] = cytotoxicity flag (confluency mask): not cytotoxic, agonist: MPLA (TLR4) […]
structure (smiles),measurement,setting,value
O=C(CCCCCCNC(=O)c1cnc(N(c2ccccc2)c2ccccc2)nc1)NO (library stock concentration (final ~1000-fold dilution): 10 mM),NF-kB SEAP reporter activity,RAW-Dual [1]; agonist: LPS (TLR4) 0.1 ug/mL,4.12
same,NF-kB SEAP reporter activity,RAW-Dual [1]; [4],1.3
same,NF-kB SEAP reporter activity,RAW-Dual [1]; [5],0.825
same,NF-kB SEAP reporter activity,RAW-Dual [1]; [6],1.08
CCOC(=O)NCCCC(=O)NCCc1ccccc1 (library stock concentration (final ~1000-fold dilution): 10 mM),NF-kB SEAP reporter activity,RAW-Dual [2]; agonist: LPS (TLR4) 0.1 ug/mL,1.31
same,NF-kB SEAP reporter activity,RAW-Dual [2]; [4],0.995
same,NF-kB SEAP reporter activity,RAW-Dual [2]; [5],1.17
same,NF-kB SEAP reporter activity,RAW-Dual [2]; [6],1.06
O=C(CCCCCCC(=O)N/N=C/c1ccc(N(c2ccccc2)c2ccccc2)cc1)NO,NF-kB SEAP reporter activity,RAW-Dual [3]; [7],1.77
same,NF-kB SEAP reporter activity,RAW-Dual [3]; [8],2.3
CN(C)c1ccc(C(=O)NCCCCCCC(=O)NO)cc1,NF-kB SEAP reporter activity,RAW-Dual [3]; [7],2.83
same,NF-kB SEAP reporter activity,RAW-Dual [3]; [8],2.64
O=C(NO)c1cccc(C(=O)NCCc2ccccc2)c1,NF-kB SEAP reporter activity,RAW-Dual [3]; [9],1.05
same,NF-kB SEAP reporter activity,RAW-Dual [3]; [10],1.05
CN(C)c1ccc(C(=O)NCCCCCCC(=O)NO)cc1 (library stock concentration (final ~1000-fold dilution): 10 mM),NF-kB SEAP reporter activity,RAW-Dual [1]; agonist: LPS (TLR4) 0.1 ug/mL,4.72
same,NF-kB SEAP reporter activity,RAW-Dual [1]; [4],2.78
same,NF-kB SEAP reporter activity,RAW-Dual [1]; [5],1.17
same,NF-kB SEAP reporter activity,RAW-Dual [1]; [6],2.01
O=C(CCCCCCC(=O)N/N=C/c1ccc(N(c2ccccc2)c2ccccc2)cc1)NO (library stock concentration (final ~1000-fold dilution): 10 mM),NF-kB SEAP reporter activity,RAW-Dual [1]; agonist: LPS (TLR4) 0.1 ug/mL,5.47
same,NF-kB SEAP reporter activity,RAW-Dual [1]; [4],2.71
same,NF-kB SEAP reporter activity,RAW-Dual [1]; [5],1.09
same,NF-kB SEAP reporter activity,RAW-Dual [1]; [6],1.61
O=C(CCCCCCNC(=O)c1cnc(N(c2ccccc2)c2ccccc2Cl)nc1)NO (library stock concentration (final ~1000-fold dilution): 10 mM),NF-kB SEAP reporter activity,RAW-Dual [1]; agonist: LPS (TLR4) 0.1 ug/mL,4.23
same,NF-kB SEAP reporter activity,RAW-Dual [1]; [4],2.1
same,NF-kB SEAP reporter activity,RAW-Dual [1]; [5],0.586
same,NF-kB SEAP reporter activity,RAW-Dual [1]; [6],1.47
CN(C)CCCNC(=O)c1ccc(-c2cc(O)c3ncccc3c2)cc1 (library stock concentration (final ~1000-fold dilution): 10 mM),NF-kB SEAP reporter activity,RAW-Dual [2]; agonist: LPS (TLR4) 0.1 ug/mL,0.881
same,NF-kB SEAP reporter activity,RAW-Dual [2]; [4],1.38
same,NF-kB SEAP reporter activity,RAW-Dual [2]; [5],1.13
same,NF-kB SEAP reporter activity,RAW-Dual [2]; [6],1.34
CC(NCc1ccc(OCc2cccc(F)c2)cc1)C(N)=O.CS(=O)(=O)O (configuration not stated),NF-kB SEAP reporter activity,RAW-Dual [3]; [9],1.73
same,NF-kB SEAP reporter activity,RAW-Dual [3]; [10],1.07
CC(NCc1ccc(OCc2cccc(F)c2)cc1)C(N)=O.CS(=O)(=O)O (configuration not stated) (library stock concentration (final ~1000-fold dilution): 10 mM),NF-kB SEAP reporter activity,RAW-Dual [2]; agonist: LPS (TLR4) 0.1 ug/mL,1.08
same,NF-kB SEAP reporter activity,RAW-Dual [2]; [4],1.17
same,NF-kB SEAP reporter activity,RAW-Dual [2]; [5],0.813
same,NF-kB SEAP reporter activity,RAW-Dual [2]; [6],1.1
CCc1cnn2c(NCc3ccc[n+]([O-])c3)cc(N3CCCCC3CCO)nc12 (configuration not stated) (library stock concentration (final ~1000-fold dilution): 10 mM),NF-kB SEAP reporter activity,RAW-Dual [1]; agonist: LPS (TLR4) 0.1 ug/mL,0.193
same,NF-kB SEAP reporter activity,RAW-Dual [1]; [4],0.198
same,NF-kB SEAP reporter activity,RAW-Dual [1]; [5],0.0843
same,NF-kB SEAP reporter activity,RAW-Dual [1]; [6],0.182
CCc1cnn2c(NCc3ccc[n+]([O-])c3)cc(N3CCCCC3CCO)nc12 (configuration not stated),NF-kB SEAP reporter activity,RAW-Dual [3]; [7],0.308
same,NF-kB SEAP reporter activity,RAW-Dual [3]; [8],0.225
Cc1cn(-c2cc(NC(=O)c3ccc(C)c(Nc4nccc(-c5cccnc5)n4)c3)cc(C(F)(F)F)c2)cn1.Cl,NF-kB SEAP reporter activity,RAW-Dual [3]; [10],2.49
Cc1cn(-c2cc(NC(=O)c3ccc(C)c(Nc4nccc(-c5cccnc5)n4)c3)cc(C(F)(F)F)c2)cn1.Cl (library stock concentration (final ~1000-fold dilution): 10 mM),NF-kB SEAP reporter activity,RAW-Dual [2]; agonist: LPS (TLR4) 0.1 ug/mL,2.23
same,NF-kB SEAP reporter activity,RAW-Dual [2]; [4],1.41
same,NF-kB SEAP reporter activity,RAW-Dual [2]; [5],0.403
same,NF-kB SEAP reporter activity,RAW-Dual [2]; [6],0.466
Nc1nc(NC2CC2)c2ncn(C3C=CC(CO)C3)c2n1 (configuration not stated) (library stock concentration (final ~1000-fold dilution): 10 mM),NF-kB SEAP reporter activity,RAW-Dual [2]; agonist: LPS (TLR4) 0.1 ug/mL,1.05
same,NF-kB SEAP reporter activity,RAW-Dual [2]; [4],1.07
same,NF-kB SEAP reporter activity,RAW-Dual [2]; [5],1.35
same,NF-kB SEAP reporter activity,RAW-Dual [2]; [6],1.07
Nc1nc(NC2CC2)c2ncn(C3C=CC(CO)C3)c2n1 (configuration not stated),NF-kB SEAP reporter activity,RAW-Dual [3]; [10],1.16
